Chronic BCR inh = blocks chronic active B-cell receptor signaling; ABC-DLBCL IkBa-CBG/CBR reporter, luminescence ratio, 4 h; Potency, µM (top dose mostly 46.1 µM), actives largely listed as inhibitors; hit rate 0.05% among 340,000; active = well fitted inhibition curve with a large enough effect in the signal ratio, with a control signal flat, not every such curve was filed as active; inconclusive = small, poorly fitted or top-dose-only effect, or effect the other way, or a change in a side signal; the % refers to the signal ratio
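TMD8 ABC-DLBCL cells carrying doxycycline-inducible green luciferase fused to IkappaBalpha plus unfused red luciferase were exposed to compounds (up to 46 uM) for 4 hrs at 37C. Activity came from the overlap-corrected green/red luminescence ratio.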
Six1-Eya2 blk = Six1/Eya2 interaction inhibition. hit rate 0.56% among 360,000. AID 651725. AlphaScreen GST-Six1/His-Eya2 binding, biochemical; active compounds read low. activity change, % (test concentration not listed). Q15475+O00167
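Six1/Eya2 binding was read as AlphaScreen signal after compounds were pinned into GST-Six1 plus His-tagged Eya2 (5X stock 250/500 nM) in pH 8.0 Tris/NaCl/TCEP buffer, beads added, then incubated 1 h, 37 C, dark.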
TSHR antag = blocks TSH signaling through the human TSH receptor. P16473. hit rate 0.2% among 330,000. activity change, negative = inhibition, % at 11.5 µM. TSHR-expressing cells, TSH-stimulated cAMP HTRF, 2 h; active compounds read low. AID 504810;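 active = activity change below a set negative limit, meaning inhibition stronger than a set level, cut at about -70% in these data; inconclusive = activity change between two set negative limits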
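Read-out is FRET at 665 nm (cryptate excitation 337 nm) from a cryptate-tagged anti-cAMP antibody, competed by cell cAMP against cAMP-d2. Compounds are tested on freshly harvested TSHR cells challenged with 4nM TSH (EC80) for 2 hours at 37 deg C.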
CtBP-E1A inh = inhibitors of CtBP/E1A interaction; AID 651724; activity change, % (concentration not given with the values); AlphaScreen GST-E1A/His-CtBP binding, 1536-well; active compounds read low; hit rate 0.49% among 340,000
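In 5 uL wells, 23 nL compound meets equimolar GST-E1A and His-CtBP (5X stock 125 nM each) for 2 h, 37 °C. Beads (5X, 50 ug/mL) then 1 h, 37 °C, dark.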
ASM inhibitor = human S-ASM enzyme inhibition. P17405. placental ASM, HMU-PC fluorogenic substrate, 60 min. Potency, µM (titrated, usually from 57.5 µM), most hits filed as inhibitors. hit rate 0.006% among 340,000. AID 504937; active = well fitted inhibition curve with a large enough effect; inconclusive = small, poorly fitted or top-dose-only effect; inactive = no such curve, though single readings can be large or run the other way
Target sequence (P17405 47-631 limits assumed): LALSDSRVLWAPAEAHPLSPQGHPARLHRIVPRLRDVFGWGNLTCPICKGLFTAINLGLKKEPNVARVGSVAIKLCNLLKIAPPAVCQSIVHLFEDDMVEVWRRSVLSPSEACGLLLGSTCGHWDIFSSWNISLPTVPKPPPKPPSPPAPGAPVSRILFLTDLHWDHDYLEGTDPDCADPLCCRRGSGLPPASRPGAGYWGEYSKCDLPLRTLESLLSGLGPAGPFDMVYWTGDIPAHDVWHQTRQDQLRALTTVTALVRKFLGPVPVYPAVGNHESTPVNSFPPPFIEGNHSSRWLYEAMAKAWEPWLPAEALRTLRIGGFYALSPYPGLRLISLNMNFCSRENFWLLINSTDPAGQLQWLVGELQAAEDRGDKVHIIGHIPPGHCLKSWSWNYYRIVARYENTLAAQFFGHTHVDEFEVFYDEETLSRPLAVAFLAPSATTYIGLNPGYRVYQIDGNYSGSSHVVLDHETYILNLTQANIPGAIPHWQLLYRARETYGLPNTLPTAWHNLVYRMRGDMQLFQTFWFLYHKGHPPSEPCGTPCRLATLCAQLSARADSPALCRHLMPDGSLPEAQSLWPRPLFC
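Fluorescence read-out (Ex 386 nm, Em 447 nm) after stopping the reaction at pH 10. Enzyme: ASM from human placenta; substrate HMU-PC0, 9 uM final; 60 min, 37 °C. Compound preincubation 10 min, ambient temperature.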
Numbers stand for hits; – = inactive; ? = inconclusive; · = no result given; [ ] = dose if it differs, or a comment. Compounds with a hit are over-represented: about 0.85% of the library has one in this group of screens. Cut-off read from the data, not from the text of the source, unless noted: active = activity change below about -65%; inconclusive = mostly about -30% to -63%; inactive = weaker than that.

SMILES	Chronic BCR inh	Six1-Eya2 blk	TSHR antag	CtBP-E1A inh	ASM inhibitor
COc1ccc(Nc2nc(N3CCCC3)c3ccccc3n2)cc1	–	–	·	?	–
CCc1ccc(NC(=O)CSc2nc3c(sc4ccccc43)c(=O)n2CCCOC(C)C)cc1	–	·	·	·	·
O=C(Oc1ccc(Cl)c2cccnc12)N1CCOCC1	–	–	–	–	–
CCOCCCN1C(=O)CN(C2CCCCCC2)C(=O)C1c1ccc(OC(C)C)c(OC)c1 (stereo not drawn)	–	·	·	·	·
Cc1ncc(CO)c(/C=N/NC(=O)c2ccoc2C)c1O	?	-82.0	–	-86.9	–
CN(Cc1ccco1)c1ncnc2ccc(-c3cccc(Cl)c3)cc12	–	·	–	·	·
Cc1nn(-c2ccccc2)c(C)c1/C=C/C(=O)OCC(=O)Nc1ccc(C(N)=O)cc1	–	–	–	·	–
Cc1[nH]n(-c2ccccc2)c(=O)c1/C=N/NC(=O)c1ccc(O)cc1O	?	-90.7	–	·	–
CCOC(=O)c1ccc(N2C(=O)c3n[nH]c(C)c3C2c2ccco2)cc1 (stereo not drawn)	?	–	–	–	–
CC1=C(SCCC#N)S/C(=C2\SC(C)=C(SCCC#N)S2)S1	–	-78	–	–	–
O=C(Nc1ccccc1N1CCOCC1)c1ccc(S(=O)(=O)NCc2ccco2)cc1	–	–	-77	–	–
COc1ccc(-c2nc3sc(CCNC(=O)c4ccc(C(C)(C)C)cc4)c(C)n3n2)cc1	–	·	·	·	·
C[N+](C)(C)CCCNC(=O)c1ccc(/C=N/O)nc1	–	-69.2	–	?	–
Cc1ccccc1C(=O)N1CCN(c2ccc(NC(=O)c3cccnc3Cl)cc2)CC1	–	–	–	–	–
CCN(CC)C(=O)c1sc2nc(-c3ccncc3)[nH]c(=O)c2c1C	–	–	–	–	–
O=C(N/N=C/C(Cl)=C/c1ccccc1)c1ccccc1F	?	–	–	?	–
COc1ccc(N2CC(C(=O)Nc3ccc([N+](=O)[O-])cc3Br)CC2=O)cc1 (stereo not drawn)	–	–	–	–	–
Cc1ccccc1NC(=O)CCn1nc(-c2ccccc2)c2ccccc2c1=O	–	·	·	·	·
COc1cccc(NC(=S)N2CCCN(Cc3ccc(F)cc3)C2)c1	–	–	-104	?	–
O=C(NCCC1=CCCCC1)C(=O)NCC1OCCCN1S(=O)(=O)c1ccccc1 (stereo not drawn)	–	–	-90	–	–
O=C(Cn1cc(C(F)(F)F)ccc1=O)N/N=C/c1ccc(F)cc1	–	–	–	–	–
Cc1nn(-c2ccc(N3CCOCC3)nn2)c(C)c1CCC(=O)NCc1ccccc1	–	–	–	–	–
Nc1nnnn1CC(=O)N/N=C/c1cc([N+](=O)[O-])ccc1O	?	-86.7	–	-80.8	–
Cc1nn(-c2ccccc2)c(Cl)c1/C=C1\SC(=S)N(CCCCCC(=O)O)C1=O	–	–	–	–	–
O=C(Oc1c(Cl)cc(Cl)c2cccnc12)c1ccco1	?	-92	–	–	–
SMILES	Chronic BCR inh	Six1-Eya2 blk	TSHR antag	CtBP-E1A inh	ASM inhibitor
CCCCC(=O)NC(c1ccc(N(C)C)cc1)c1ccc2cccnc2c1O (stereo not drawn)	–	-70.4	–	-91.0	–
CCc1oc2ccccc2c1C(=O)c1cc(Br)c(O)c(Br)c1	?	–	-70	–	–
O=C(O)CNC(=O)CC1S/C(=N/N=C2\CSC(=O)N2)NC1=O (stereo not drawn)	–	-92.5	–	·	–
NC(CCc1ccccc1)c1csc(Nc2ccc(C(F)(F)F)cn2)n1 (stereo not drawn)	·	–	·	–	·
COc1ccc(/C=N/NC(=O)CSCC(=O)Nc2ccccc2)cc1	–	–	–	–	–
CNCCCNC(=O)c1ccc(/C=N/O)nc1	–	-69.0	–	?	–
CCCCOc1ccc(-c2nonc2NC(=O)c2ccco2)cc1	–	·	·	·	·
O=C(CSc1nc2ccccc2c2nc(-c3ccccc3)nn12)Nc1ccc(F)cc1	–	·	·	·	·
Brc1ccc(N/N=C(/N=Nc2nn[nH]n2)c2ccccc2)cc1	?	?	–	·	–
Oc1cc(Nc2ccc(N3CCCCC3)cc2)cc2cccnc12	–	·	–	·	·
NC1=NC(=O)/C(=C/c2ccccc2OCC(=O)Nc2ccc(F)cc2)S1	–	–	–	–	–
